About 83,000 compounds went through this panel and 20% of them were active in at least one assay; those are over-represented in the sample as a whole.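 Note: values are percent growth. 100 is the growth of untreated cells, values between 100 and 0 indicate rising inhibition; between -100 and 0 indicates cell death.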 Values without a mark were called inactive. Calls of active or inactive are those of the source. The calls were made as follows: active = growth percent below 10; inactive = the rest.
Assays:
Assay in all cases: NCI-60 one-dose screen, 48 h (100 = growth as untreated, 0 = no growth, -100 = all killed)
Settings in all cases: 10 µM unless noted
NCI-H23 lung = test system: NCI-H23 lung
NCI-H226 lung = test system: NCI-H226 lung
NCI-H322M lung = test system: NCI-H322M lung
HOP-62 NSCLC = test system: HOP-62 NSCLC
NCI-H460 lung = test system: NCI-H460 lung
HOP-92 NSCLC = test system: HOP-92 NSCLC
NCI-H522 lung = test system: NCI-H522 lung
A549/ATCC NSCLC = test system: A549/ATCC NSCLC
786-0 renal = test system: 786-0 renal
COLO 205 colon = test system: COLO 205 colon

Row | SMILES | growth (NCI-H23 lung) | growth (NCI-H226 lung) | growth (NCI-H322M lung) | growth (HOP-62 NSCLC) | growth (NCI-H460 lung) | growth (HOP-92 NSCLC) | growth (NCI-H522 lung) | growth (A549/ATCC NSCLC) | growth (786-0 renal) | growth (COLO 205 colon)
1 | COc1ccc(/C=C\c2cc(OC)c(OC)c(OC)c2)c(NS(=O)(=O)c2ccc(F)cc2)c1O | 27.4% | 35.1% | 53.6% | 71.3% | 5.54% (active) | 43.3% | -18.6% (active) | 23.9% | 18.4% | 0.893% (active)
2 | CCn1c2ccccc2c2cc(C(=O)c3ccc(C)c4ccccc34)ccc21 | 5.37% (active) | 32.8% | 28.1% | 9.22% (active) | 10.6% | 40.6% | 0.105% (active) | 6.07% (active) | 17.6% | -16.3% (active)
3 | CC(=O)Nc1nc2c(s1)CC[C@@]1(C)C2=CC[C@H]2[C@@H]3CC[C@H](O)[C@@]3(C)CC[C@@H]21 | 73.3% | 89.9% | 79.8% | 67.1% | 27.3% | 84.7% | 51.6% | 56% | 35.7% | 72.2%
4 | C=CC1=C[C@@H]2[C@@H]3O[C@]4(CC[C@H](O4)[C@@H](C)C[C@@H](O)C3=O)C[C@H](O)C3=NCC[C@@]32CC1 | -34.6% (active) | -29.2% (active) | -23.4% (active) | -20.3% (active) | -28.9% (active) | -22.3% (active) | -33.5% (active) | -3.33% (active) | -28.3% (active) | -25.6% (active)
5 | COc1cc(NCCCN=C(N)N)c2ncccc2c1 | 14.1% | 86.2% | 74% | 73% | 96.4% | 56.7% | -10.2% (active) | 84.8% | 95.4% | 89.8%
6 | Cc1c2cc(Cl)c3ccccc3c2c[n+]2ccccc12 | 47.8% | 43.5% | 31.3% | 12.3% | 55.7% | 75.4% | 17.1% | 40.5% | 16.1% | 56.1%
7 | COc1ccc(N(CC(=O)NCCC[Te]c2ccccc2)C(=O)CNC(=O)OC(C)(C)C)cc1 | -15.5% (active) | 1.45% (active) | -6.97% (active) | 1.88% (active) | -23.9% (active) | -19.9% (active) | -0.481% (active) | -9.26% (active) | 73.3% | 86.9%
8 | O=C([O][Hg][CH2]C1OCCOC1[CH2][Hg][O]C(=O)c1ccccc1)c1ccccc1 (stereo not given) | 46.7% | 118% | 116% | 98.6% | 117% | -88.3% (active) | -64.1% (active) | 101% | 79.4% | -64.7% (active)
9 | CNC(=O)Oc1cccc(C(F)(F)F)c1 | 108% | 90% | 125% | 107% | 114% | 106% | 95.2% | 103% | 105% | 107%
10 | O=[N+]([O-])c1cc([N+](=O)[O-])c(Nn2c3ccccc3c3ccccc32)c([N+](=O)[O-])c1 | -3.12% (active) | -1.91% (active) | 2.33% (active) | -11.8% (active) | 3.43% (active) | -28.1% (active) | -25.4% (active) | 4.97% (active) | 0.775% (active) | -65.2% (active)
11 | COc1ccc(C2=CC(c3ccc(OC)c(OC)c3)c3c(c4ccccc4oc3=O)O2)cc1OC (stereo not given) | 63.4% | 89.5% | 35.8% | 49% | 9.23% (active) | -12.5% (active) | -43.7% (active) | 39.4% | 25.7% | 9.01% (active)
12 | CCCCC1(CCC)C(=O)NC(=S)NC1=O | 100% | 106% | 112% | 99.6% | 108% | 71.4% | 81.7% | 125% | 93.8% | 112%
13 | CC(=O)O[C@H](C[C@H](C(C)C)N(C)C(=O)[C@@H](NC(=O)[C@H]1CCCCN1C)C(C)C)c1nc(C(=O)N[C@@H](Cc2ccccc2)C[C@H](C)C(=O)O)c(C)s1 | 35.9% | 52.6% | 52.8% | 32.1% | 7.72% (active) | 25.6% | -4.18% (active) | 11.9% | 26.1% | -62.6% (active)
14 | CC(=O)OCC1O[C@@H]([S-])C(OC(C)=O)[C@H](OC(C)=O)[C@@H]1OC(C)=O.[Au+].c1ccc(CN2[CH-]N(Cc3ccccc3)C(c3ccccc3)=C2c2ccccc2)cc1 | 28.5% | 72.5% | 82.7% | 92.8% | 62% | -7.44% (active) | -47.6% (active) | 76.3% | 40.1% | 13.8%
15 | Cc1c(O)c(CN(CCCl)CCCl)cc(CN(CCCl)CCCl)c1O | 102% | 95.6% | 94.8% | 102% | 31.4% | 47.3% | 79.4% | 67.8% | 99.6% | 78.1%
16 | [Au+].[N-]=C=O.c1ccc(CN2[CH-]N(Cc3ccccc3)C(c3ccccc3)=C2c2ccccc2)cc1 | 79.5% | 107% | 112% | 116% | 98.5% | 81.4% | 5.83% (active) | 92.7% | 90.2% | 92.5%
17 | COc1ccc(Nc2ccc([N+](=O)[O-])cc2[N+](=O)[O-])cc1CN(CCCl)CCCl | 18.4% | 39.7% | 45.8% | 35.8% | 7.13% (active) | 39.2% | 21.1% | 33.5% | 18.4% | 38%
18 | CCCCCCCOC(C(=O)OCCN(CC)CC)(c1ccccc1)c1ccccc1 | 87.7% | 96.4% | 98.7% | 89.6% | 84.4% | 67.6% | 73.4% | 90.8% | 65.8% | 95.3%
19 | O=C(N/N=C/c1ccc(N(CCCl)CCCl)cc1)c1cccc2ccccc12 | 85.7% | 74.3% | 102% | 59.5% | 47% | 55.5% | 47.9% | 58.4% | 74.2% | 86.3%
20 | O=[N+]([O-])c1ccc([Se]C2CCCCC2Cl)c([N+](=O)[O-])c1 (stereo not given) | 40.3% | 73.5% | 55.7% | 7.16% (active) | 57.7% | 53.8% | 63.3% | 45.5% | 128% | 102%
21 | COc1ccc(S(=O)(=O)N(Cc2ccc3c(c2)C=CC(C)(C)O3)c2ccccc2)cc1OC | 47.6% | 55.4% | 102% | 87.1% | 76.7% | 88.2% | 61.5% | 79.1% | 87.1% | 64.7%
22 | COC1CC2c3ccccc3C1C(C)=[N+]2C (stereo not given) | 89.3% | 90.8% | 99.5% | 110% | 106% | 98.7% | 79.8% | 96% | 98.9% | 120%
23 | CCCC[C@H](NC(=O)[C@H]1CCCCN1C)C(=O)N(C)[C@H](C[C@@H](OC(C)=O)c1nc(C(=O)N[C@@H](Cc2ccccc2)C[C@H](C)C(=O)OCC)cs1)C(C)C | 27.1% | 32.8% | 32.9% | 18.1% | 6.75% (active) | 18.1% | -25% (active) | 11% | 3.81% (active) | -69.9% (active)
24 | CC(=O)O[C@H]1CC[C@@]2(C)C(=CC[C@H]3[C@@H]4C[C@@H](N5CC5)[C@H](C(C)=O)[C@@]4(C)CC[C@@H]32)C1 | 98.5% | 92.2% | 110% | 83.4% | 93.2% | 80.7% | 88.7% | 100% | 101% | 99.2%
25 | CCOC(=O)N[C@H]1CCc2c(Br)c(OC)c(OC)c(OC)c2-c2ccc(SC)c(=O)cc21 | 31.2% | 10.3% | 35.3% | 34.9% | -7.92% (active) | -4.54% (active) | 13.2% | 20.9% | 9.3% (active) | 5.51% (active)
26 | CCN1C(=O)C(=C/C=C/c2ccccc2)C(=O)N(CC)C1=O | 95.5% | 94.5% | 104% | 97.8% | 77.8% | 116% | 73.3% | 101% | 106% | 93.8%
